In the library only some 1.3% were active in any assay of this set; here they are far more common.
sEH inh = soluble epoxide hydrolase inhibitors, primary screen, biochemical, human sEH | Bifunctional epoxide hydrolase 2 (Homo sapiens), P34913 | recombinant human sEH enzymatic activity assay | inhibition, % at 2 µM | hit rate 0.34% among 91,000 | AID 707, 2007; in the data active means inhibition above about 80%
Target sequence (P34913 whole entry, looked up): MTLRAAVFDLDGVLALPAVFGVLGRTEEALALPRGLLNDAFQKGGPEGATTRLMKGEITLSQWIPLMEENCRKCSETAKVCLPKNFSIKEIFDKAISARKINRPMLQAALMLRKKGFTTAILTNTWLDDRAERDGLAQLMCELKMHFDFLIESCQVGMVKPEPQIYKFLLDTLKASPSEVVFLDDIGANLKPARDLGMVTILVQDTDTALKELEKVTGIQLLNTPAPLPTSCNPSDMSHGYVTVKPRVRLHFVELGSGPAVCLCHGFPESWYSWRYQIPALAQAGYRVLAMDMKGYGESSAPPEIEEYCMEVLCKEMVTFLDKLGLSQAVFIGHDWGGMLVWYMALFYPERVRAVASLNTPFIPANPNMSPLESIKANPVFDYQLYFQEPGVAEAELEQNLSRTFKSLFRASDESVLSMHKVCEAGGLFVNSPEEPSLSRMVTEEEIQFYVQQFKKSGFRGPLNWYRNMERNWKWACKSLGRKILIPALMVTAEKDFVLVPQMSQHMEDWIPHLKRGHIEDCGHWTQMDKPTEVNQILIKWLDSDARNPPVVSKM
sEH activator = soluble epoxide hydrolase activators, primary screen, biochemical, human sEH; Bifunctional epoxide hydrolase 2 (Homo sapiens), P34913; purified human sEH enzymatic activity, activator screen; activation, % at 2 µM; hit rate 0.04% among 91,000; AID 717, 2007; in the data active means activation above about 37%
PLAP activator = PLAP enzyme activators, biochemical, luminescence, HTS | Alkaline phosphatase, placental type (Homo sapiens), P05187 | purified PLAP enzyme, luminescent substrate read-out; stronger effect = higher value | activation fold at 20 µM | hit rate 1.2% among 96,000 | AID 696, 2007; in the data active means activation fold above about 2
BAP1 block = inhibitors of BAP1 deubiquitinase, primary screen, biochemical, Ub-AMC fluorescence, kinetic; recombinant BAP1, Ub-AMC hydrolysis fluorescence kinetic; stronger effect = lower value; calls only at 20 µM; hit rate 0.48% among 72,000;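 active means activity remaining at or below 50% of control, provided the compound also passes the data quality filters; inactive means the rest, including low values that fail the filters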;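 further: 100% = DMSO wells rate and 0% = substrate alone blank rate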
* marks the source's active call; other numbers are inactive results; i = inactive; nt = no result shown; + = active, no number; ! = a repeat was not active.

SMILES | sEH inh | sEH activator | PLAP activator | BAP1 block
Cc1ccc2nc(CSc3nc(C)ccc3C#N)[nH]c2c1 | -3.7 | 5.6 | 2.2* | nt
O=C(O)c1ccccc1-c1ccc(-c2cc(C(=O)O)c3c(ccc4ccccc43)n2)o1 | nt | nt | nt | i
Cc1ccc(-c2n[nH]c(=S)n2-c2ccccc2)cc1 | -18.3 | 21.9 | nt | nt
Cc1nc(SCC(=O)Nc2c(C)n(C)n(-c3ccccc3)c2=O)[nH]c(=O)c1C | 14.5 | -9.5 | nt | nt
CC(C)N=c1cccccc1NC(C)C | nt | nt | nt | i
CC(C)Sc1nc(N2CCOCC2)c2c(c1C#N)CC(C)(C)N(C)C2 | 8.1 | -8.9 | 2* | nt
CCOc1ccc(NC(=O)c2c(I)cnn2C)cc1 | nt | nt | nt | i
CCCCN(CCCNc1ncnc2nc[nH]c12)c1ccccc1 | nt | nt | 1.6 | i
CCn1c(COc2ccccc2C)nnc1SCC(=O)NC1CCCC1 | -1.8 | 1.6 | 1.6 | i
C=CCn1c(Cc2nc3ccccc3[nH]2)n[nH]c1=S | 17.8 | -19.8 | 2* | i
CCn1c(COc2cccc3ccccc23)nnc1SCC(=O)OC1CCCCC1 | 2.1 | -0.2 | 2.5* | nt
Clc1ccc(-c2csc(NNC3=NCCCCC3)n2)cc1 | nt | nt | 1.4 | nt
CCOC(=O)C1=C(C)NC(C)=C(C(=O)OC)C1c1cccc(Cl)c1Cl (stereo not given) | nt | nt | nt | +!
COc1ccc(S(=O)(=O)N2C3CCC2CC(NC(=O)NC2CCCCC2)C3)cc1 (stereo not given) | 97.6* | -97.6 | 1.1 | nt
CC(C)C(=O)Nc1ccc(-c2nc3cccnc3o2)cc1 | -15.3 | 13.7 | 1.3 | nt
Cc1cc(C)c(O)c(-c2cc(C(=O)NCc3ccccc3)[nH]n2)c1 | -0.4 | -2.2 | 1.1 | nt
CCc1cccc(NC(=O)NC2CCCCC2)c1 | 94.2* | -94.0 | 1.3 | i
Cc1ccccc1-c1nc(CN2CCC(C(=O)NCc3cccs3)CC2)c(C)o1 | 32.6 | -31.1 | 2.6* | nt
O=C(N/N=C/c1ccccn1)c1ccc(Br)o1 | 1.5 | -1.9 | 2.4* | nt
O=C1CSc2ccc(C(=O)NCCC3=CCCCC3)cc2N1 | 82.4* | -82.6 | 0.8 | nt
O=C(Nc1ccc2c(c1)OCCO2)NC12CC3CC(CC(C3)C1)C2 | 97.3* | -97.3 | 1.2 | i
COCCN=C1Sc2nc3ccc(C)cc3cc2CN1Cc1ccco1 | 2.3 | -1.5 | 2* | nt
CCOC(=O)CSCC(NC(=O)OC(C)(C)C)C(=O)OCC (stereo not given) | -4.2 | 4.9 | 1 | nt
Cc1ccc(O)c(-c2cc(C(=O)NCc3ccncc3)[nH]n2)c1 | -3.9 | 5.2 | 2.9* | i
COc1cc(NS(=O)(=O)c2ccc(NC(C)=O)cc2)nc(OC)n1 | -24.7 | 21.9 | 1.1 | nt
SMILES | sEH inh | sEH activator | PLAP activator | BAP1 block
O=C(Nc1ncc(Cc2ccccc2Cl)s1)C1CCCO1 (stereo not given) | 10.4 | -11.0 | nt | nt
COc1ccc(NC(=S)NNC(=O)C(C)n2nc(C)c([N+](=O)[O-])c2C)cc1 (stereo not given) | -2.4 | 5.5 | 2.3* | nt
Cc1cc(C)c2c(n1)nn1c(N3CCN(Cc4ccccc4)CC3)cc(C)nc21 | nt | nt | 2.1* | nt
CC(=O)NC(=O)c1cc2cc([N+](=O)[O-])ccc2oc1=Nc1ccccc1C | nt | nt | nt | i
COc1ccc(C2NC(C(=O)O)CS2)cc1COCC(F)(F)F (stereo not given) | nt | nt | nt | i
Cc1ccc(C(=O)NNC(=S)NC(=O)COc2ccccc2)cc1 | 2.3 | -0.4 | 1.5 | nt
CC(C)OCCCN1C(=O)c2[nH]nc(-c3ccccc3O)c2C1c1cccc(Cl)c1 (stereo not given) | nt | nt | 1.3 | i
CN(C)S(=O)(=O)c1ccc(NC(=O)N2CCN(c3cccc(C(F)(F)F)c3)CC2)cc1 | 42.6 | -41.3 | 2.1* | nt
Cc1cc(C)c(NC(=O)c2ccc(CN3CCc4ccccc4C3)cc2)c(C)c1 | -7.0 | 8.3 | 2.3* | nt
OCCNc1ncnc2c1c(-c1ccccc1)c(-c1ccccc1)n2Cc1ccco1 | 9.2 | -10.7 | 2* | i
O=C(Nc1cccc(F)c1)c1cc2c(ccc3ccccc32)oc1=O | nt | nt | nt | i
Cc1cc(C)c2oc(-c3cccc(NC(=O)c4ccccc4F)c3)nc2c1 | nt | nt | nt | i
Cc1cc(SCC(=O)N/N=C/c2ccc(O)c(O)c2O)c(C)cc1Br | -3.9 | 1.8 | 2.2* | nt
CCN(CC(=O)Nc1ccc(N2CCOCC2)cc1)Cc1nc2ccccc2c(=O)[nH]1 | 5.2 | -3.5 | 2.1* | nt
c1ccc2c(CCNc3ncnc4nc[nH]c34)c[nH]c2c1 | nt | nt | 1.7 | i
CCN(CC(=O)Nc1ccc2c(c1)CCC2)Cc1nc2ccccc2c(=O)[nH]1 | -5.7 | 3.0 | 2.6* | i
CCOc1ccc(NC(=O)NCCCSC2CCCCC2)cc1 | 85.3* | -85.5 | 1 | nt
CCCCCCCCCCCCCCSCC(=O)O | nt | nt | nt | +
CCn1c(=O)c(C(=O)Nc2ccc(I)cc2)c(O)c2ccccc21 | nt | nt | nt | i
COc1ccc(C(NC(C)=O)c2ccc3cccnc3c2O)cc1 (stereo not given) | nt | nt | nt | i
O=C(Cc1cnn(-c2ccccc2)c1)c1ccc(O)c(O)c1O | 9.8 | -10.7 | 2* | nt
COC(=O)c1ccc(C2NC(=O)c3c(sc4c3CCN(C)C4)N2)cc1 (stereo not given) | nt | nt | nt | i
Cc1ccc(NC(=S)NCC2CCCO2)cc1 (stereo not given) | 20.8 | -25.2 | 1 | nt
CCN(CC(=O)NCc1ccc(F)cc1)Cc1nc2cc(Cl)ccc2c(=O)[nH]1 | -2.5 | 1.3 | 2.7* | nt
O=C1NC(=O)C2C1C1(c3ccccc3)C(=O)C2(c2ccccc2)C(c2ccc3c(c2)OCO3)=C1c1ccc2c(c1)OCO2 (stereo not given) | nt | nt | nt | i
SMILES | sEH inh | sEH activator | PLAP activator | BAP1 block
CN(CCc1ccccn1)c1ncnc2[nH]ncc12 | 7.7 | -6.2 | 2.1* | i
COc1ccc(Cn2nnnc2C(c2ccccc2)N2CCN(C3CCCC3)CC2)cc1 (stereo not given) | nt | nt | 2* | i
O=C(/C=C/c1ccccc1Cl)NCc1ccccc1 | 39.1 | -40.2 | 0.9 | nt
CN(CC(=O)Nc1ccccc1Br)Cc1nc2ccccc2c(=O)[nH]1 | -5.7 | 9.0 | 2.4* | nt
COc1ccc(OCCSc2n[nH]c(N)n2)cc1 | -8.1 | 11.5 | 2.6* | nt
COc1ccccc1Nc1ncnc2nc[nH]c12 | -21.3 | 22.3 | 2* | nt
COc1cccc(N2CCN(CC(=O)Nc3nnc(-c4ccccc4)s3)CC2)c1 | -9.9 | 8.8 | 2* | i
COc1ccc(OC)c(NC(=O)CC2C(=O)NCCN2C(=O)Nc2cccc(Cl)c2)c1 (stereo not given) | 2.5 | -1.8 | 2* | nt
Cc1ccc(S(=O)(=O)N2CCN(C(=O)CSc3nc4ccccc4c(=O)[nH]3)CC2)cc1 | 10.9 | -9.5 | nt | i
COc1cc(NS(=O)(=O)c2ccc(N/C=C(\C#N)c3nc4cc(Cl)ccc4o3)cc2)nc(OC)n1 | -10.8 | 12.9 | 2.1* | nt
O=C(CSc1nc2ccccc2[nH]1)N1CCN(S(=O)(=O)c2ccc(Cl)cc2)CC1 | -1.4 | -4.2 | 2* | nt
O=C(Nc1ccc(Cc2ccncc2)cc1)C1CCC(N2C(=O)C3CC=CCC3C2=O)CC1 (stereo not given) | -10.4 | 7.1 | 1.1 | nt
Cc1c(NC(=O)CSc2nc3ccccc3[nH]2)c(=O)n(-c2ccccc2)n1C | -14.8 | 12.3 | 2.2* | i
Cc1cc2nc(-c3cccc(NC(=O)c4cccc(F)c4)c3)oc2cc1C | nt | nt | nt | i
